The full data set covers some 7,900 targets. This sample favours those with a hit. About 0.6% of all pairs of compound and target were hits. Values without a mark were called inactive.

Sequence of UniProt Q96JB5 (Q96JB5 whole entry, looked up): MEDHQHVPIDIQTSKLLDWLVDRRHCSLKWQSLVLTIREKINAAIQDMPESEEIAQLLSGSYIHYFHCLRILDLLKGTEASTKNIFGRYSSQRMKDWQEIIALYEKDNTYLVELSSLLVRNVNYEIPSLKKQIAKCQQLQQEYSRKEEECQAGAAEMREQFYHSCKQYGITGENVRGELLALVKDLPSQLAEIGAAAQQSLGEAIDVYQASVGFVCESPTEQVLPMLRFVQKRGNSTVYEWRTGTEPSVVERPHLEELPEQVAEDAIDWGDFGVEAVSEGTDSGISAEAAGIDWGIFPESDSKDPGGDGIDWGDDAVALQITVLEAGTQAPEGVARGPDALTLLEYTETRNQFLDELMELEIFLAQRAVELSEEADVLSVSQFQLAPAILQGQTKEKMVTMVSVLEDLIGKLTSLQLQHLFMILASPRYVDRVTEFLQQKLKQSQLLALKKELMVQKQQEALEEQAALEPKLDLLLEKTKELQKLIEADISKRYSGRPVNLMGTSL
Sequence of UniProt Q9Y5P4 (Q9Y5P4 whole entry, looked up): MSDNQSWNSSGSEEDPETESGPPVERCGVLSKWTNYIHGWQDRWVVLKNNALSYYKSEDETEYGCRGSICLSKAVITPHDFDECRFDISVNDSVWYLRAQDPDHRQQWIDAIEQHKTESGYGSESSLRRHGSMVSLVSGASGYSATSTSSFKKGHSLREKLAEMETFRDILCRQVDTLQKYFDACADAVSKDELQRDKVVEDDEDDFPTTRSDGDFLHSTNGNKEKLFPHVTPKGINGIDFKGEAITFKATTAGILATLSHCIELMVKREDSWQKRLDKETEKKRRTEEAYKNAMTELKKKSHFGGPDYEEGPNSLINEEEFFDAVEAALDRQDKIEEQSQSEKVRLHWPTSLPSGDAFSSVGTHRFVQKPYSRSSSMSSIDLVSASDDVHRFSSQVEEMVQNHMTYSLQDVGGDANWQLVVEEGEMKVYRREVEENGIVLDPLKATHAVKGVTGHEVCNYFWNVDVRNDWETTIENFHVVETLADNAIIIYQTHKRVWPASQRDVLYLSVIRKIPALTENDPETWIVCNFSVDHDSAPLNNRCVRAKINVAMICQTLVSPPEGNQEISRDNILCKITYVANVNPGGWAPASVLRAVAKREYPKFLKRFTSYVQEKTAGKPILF
Sequence of UniProt Q13137 (Q13137 whole entry, looked up): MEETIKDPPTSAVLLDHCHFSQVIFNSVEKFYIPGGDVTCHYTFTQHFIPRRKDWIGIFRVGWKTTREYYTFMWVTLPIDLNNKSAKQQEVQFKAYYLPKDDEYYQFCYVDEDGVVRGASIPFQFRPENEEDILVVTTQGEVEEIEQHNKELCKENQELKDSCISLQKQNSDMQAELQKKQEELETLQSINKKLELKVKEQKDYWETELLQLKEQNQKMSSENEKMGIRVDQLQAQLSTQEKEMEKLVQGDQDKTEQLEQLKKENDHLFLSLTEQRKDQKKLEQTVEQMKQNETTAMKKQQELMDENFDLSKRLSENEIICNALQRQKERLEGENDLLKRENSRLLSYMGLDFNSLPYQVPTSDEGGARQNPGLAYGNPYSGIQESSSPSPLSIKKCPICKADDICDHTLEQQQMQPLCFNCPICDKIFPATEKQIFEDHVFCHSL
Sequence of UniProt P08174 (P08174 whole entry, looked up): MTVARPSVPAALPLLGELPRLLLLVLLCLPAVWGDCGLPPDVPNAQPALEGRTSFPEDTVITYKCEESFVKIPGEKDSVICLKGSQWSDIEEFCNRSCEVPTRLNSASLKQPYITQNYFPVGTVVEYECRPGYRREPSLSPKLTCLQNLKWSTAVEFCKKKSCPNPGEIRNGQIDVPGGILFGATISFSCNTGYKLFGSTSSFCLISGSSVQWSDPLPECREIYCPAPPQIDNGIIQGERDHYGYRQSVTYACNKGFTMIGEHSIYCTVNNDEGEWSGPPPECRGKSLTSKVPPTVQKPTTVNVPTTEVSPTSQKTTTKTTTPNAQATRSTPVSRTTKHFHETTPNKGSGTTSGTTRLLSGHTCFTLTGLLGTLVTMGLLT
Sequence of UniProt Q9Y3X0 (Q9Y3X0 whole entry, looked up): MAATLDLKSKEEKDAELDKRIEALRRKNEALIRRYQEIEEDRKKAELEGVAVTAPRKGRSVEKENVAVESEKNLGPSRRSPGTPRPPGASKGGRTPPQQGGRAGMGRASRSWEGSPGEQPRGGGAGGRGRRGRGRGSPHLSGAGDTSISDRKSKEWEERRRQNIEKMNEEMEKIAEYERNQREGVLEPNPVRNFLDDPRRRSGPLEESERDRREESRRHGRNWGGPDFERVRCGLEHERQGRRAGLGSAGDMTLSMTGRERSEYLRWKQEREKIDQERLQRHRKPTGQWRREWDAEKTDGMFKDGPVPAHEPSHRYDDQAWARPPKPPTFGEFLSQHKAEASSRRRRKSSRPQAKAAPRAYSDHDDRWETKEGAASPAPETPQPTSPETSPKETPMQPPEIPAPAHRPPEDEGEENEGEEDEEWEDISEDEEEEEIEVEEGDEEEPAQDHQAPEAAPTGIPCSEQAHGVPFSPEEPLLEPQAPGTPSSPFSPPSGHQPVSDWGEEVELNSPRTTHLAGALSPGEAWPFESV
Sequence of UniProt O75909 (O75909 whole entry, looked up): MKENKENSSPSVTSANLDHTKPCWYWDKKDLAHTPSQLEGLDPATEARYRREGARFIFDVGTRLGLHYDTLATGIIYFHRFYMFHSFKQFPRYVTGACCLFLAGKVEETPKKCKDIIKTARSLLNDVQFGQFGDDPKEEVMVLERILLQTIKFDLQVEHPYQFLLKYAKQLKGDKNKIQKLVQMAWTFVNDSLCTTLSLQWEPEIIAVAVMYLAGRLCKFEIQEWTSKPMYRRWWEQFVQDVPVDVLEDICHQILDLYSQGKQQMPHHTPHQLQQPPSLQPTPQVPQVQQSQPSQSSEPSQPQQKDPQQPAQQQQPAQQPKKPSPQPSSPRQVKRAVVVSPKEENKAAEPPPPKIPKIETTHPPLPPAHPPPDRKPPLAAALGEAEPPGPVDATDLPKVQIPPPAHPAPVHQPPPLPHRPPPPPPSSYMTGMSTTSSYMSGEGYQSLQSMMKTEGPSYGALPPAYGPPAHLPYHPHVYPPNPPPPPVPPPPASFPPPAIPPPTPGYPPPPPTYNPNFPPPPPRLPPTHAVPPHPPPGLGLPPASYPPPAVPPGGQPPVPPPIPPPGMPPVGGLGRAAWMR
Sequence of UniProt Q8IWY9 (Q8IWY9 whole entry, looked up): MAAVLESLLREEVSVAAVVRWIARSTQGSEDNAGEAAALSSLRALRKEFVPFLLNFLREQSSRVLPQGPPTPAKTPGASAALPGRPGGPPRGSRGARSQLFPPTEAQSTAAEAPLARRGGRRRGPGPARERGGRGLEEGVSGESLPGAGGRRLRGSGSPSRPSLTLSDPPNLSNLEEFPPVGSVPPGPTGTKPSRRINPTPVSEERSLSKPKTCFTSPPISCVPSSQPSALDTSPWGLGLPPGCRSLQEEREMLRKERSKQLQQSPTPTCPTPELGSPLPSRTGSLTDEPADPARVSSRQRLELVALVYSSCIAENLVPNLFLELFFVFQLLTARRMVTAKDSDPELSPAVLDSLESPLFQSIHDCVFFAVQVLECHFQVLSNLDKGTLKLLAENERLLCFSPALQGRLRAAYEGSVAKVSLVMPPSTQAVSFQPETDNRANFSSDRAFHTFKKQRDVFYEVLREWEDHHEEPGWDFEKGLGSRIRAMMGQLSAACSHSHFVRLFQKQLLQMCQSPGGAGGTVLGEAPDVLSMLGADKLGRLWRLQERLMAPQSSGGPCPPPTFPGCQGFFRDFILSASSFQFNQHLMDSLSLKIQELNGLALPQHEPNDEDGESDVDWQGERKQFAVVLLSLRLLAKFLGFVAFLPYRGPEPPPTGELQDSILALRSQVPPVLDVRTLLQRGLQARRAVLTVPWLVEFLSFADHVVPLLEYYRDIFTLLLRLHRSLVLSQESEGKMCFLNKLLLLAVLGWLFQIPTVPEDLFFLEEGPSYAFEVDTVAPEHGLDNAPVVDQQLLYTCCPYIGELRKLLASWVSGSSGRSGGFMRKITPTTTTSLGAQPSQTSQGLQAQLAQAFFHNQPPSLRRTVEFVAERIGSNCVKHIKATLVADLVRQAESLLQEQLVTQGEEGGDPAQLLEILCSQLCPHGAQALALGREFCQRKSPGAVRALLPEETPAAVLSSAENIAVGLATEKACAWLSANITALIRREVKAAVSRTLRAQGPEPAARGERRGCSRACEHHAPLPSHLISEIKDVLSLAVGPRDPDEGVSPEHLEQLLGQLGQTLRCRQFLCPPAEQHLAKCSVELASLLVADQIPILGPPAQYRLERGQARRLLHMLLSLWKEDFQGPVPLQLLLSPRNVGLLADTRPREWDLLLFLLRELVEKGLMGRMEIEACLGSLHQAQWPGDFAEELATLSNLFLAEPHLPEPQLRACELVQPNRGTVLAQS
Sequence of UniProt Q96RR4 (Q96RR4 whole entry, looked up): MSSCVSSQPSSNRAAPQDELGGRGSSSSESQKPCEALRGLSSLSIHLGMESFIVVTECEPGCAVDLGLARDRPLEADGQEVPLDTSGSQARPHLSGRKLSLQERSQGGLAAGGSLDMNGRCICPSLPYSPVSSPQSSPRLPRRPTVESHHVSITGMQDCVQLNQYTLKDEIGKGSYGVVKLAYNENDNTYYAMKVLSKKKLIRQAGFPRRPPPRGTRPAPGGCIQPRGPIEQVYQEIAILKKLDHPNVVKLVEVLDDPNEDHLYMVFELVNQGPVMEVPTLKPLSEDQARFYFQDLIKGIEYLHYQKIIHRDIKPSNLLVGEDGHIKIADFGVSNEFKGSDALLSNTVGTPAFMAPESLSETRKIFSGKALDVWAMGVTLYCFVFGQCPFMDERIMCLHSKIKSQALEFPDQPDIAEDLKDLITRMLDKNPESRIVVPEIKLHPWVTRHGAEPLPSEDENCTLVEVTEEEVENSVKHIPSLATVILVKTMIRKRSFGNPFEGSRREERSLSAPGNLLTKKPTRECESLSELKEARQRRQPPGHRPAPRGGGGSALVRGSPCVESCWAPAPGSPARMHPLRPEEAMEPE
Sequence of UniProt Q8NHZ8 (Q8NHZ8 whole entry, looked up): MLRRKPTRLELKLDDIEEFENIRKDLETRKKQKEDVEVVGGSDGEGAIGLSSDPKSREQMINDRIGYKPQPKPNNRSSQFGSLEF

Compound in the first assay: COC1=CC=C(C=C1)CN2C=CC3=C2C=C(C=C3)C(=O)NO
The assay is described as follows: log2 fold change, soluble protein after heating vs DMSO (PISA); higher = thermal stabilisation; K562 cells, 10 uM, 30 min; active = over 0.2 and 3.5 SD of the protein, either way, in both replicates (recomputed). In outline:
(§1)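 Soluble protein was defined as the supernatant after 21,000xg for 90 min. It came from K562 cells at 2×10^6 cells/mL given 10 μM compound for 30 min, heated in aliquots for 3 min across 48°C-58°C, pooled, and extracted in PBS with 0.5% NP-40 at 4°C, and was quantified by TMTpro 16plex LC-MS/MS with equalised channel sums. Thermal stability against control samples, from duplicates, is reported as log2 fold change.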
As to CHP1 (UniProt Q99653), the log2 fold change is 0.039.

As for CES2 isoform 4 (UniProt O00748), the log2 fold change was -0.099.

Regarding CPT2 (UniProt P23786), the log2 fold change is 0.114.

Take CNN2 (UniProt Q99439): the log2 fold change was -0.008.

With CBX5 (UniProt P45973), the log2 fold change is 0.119.

As for CNOT4 isoform 6 (UniProt O95628), the log2 fold change is -0.057.

Regarding CD55 isoform 7 (UniProt P08174), the log2 fold change was -0.115.

CPT1A (UniProt P50416): the log2 fold change was 0.073.

As for CD81 (UniProt P60033), the log2 fold change is -0.051.

For CRK (UniProt P46108), the log2 fold change is 0.072.

Take CSK (UniProt P41240): the log2 fold change is 0.034.

With CELF2 isoform 3 (UniProt O95319), the log2 fold change is 0.115.

As for CDK5RAP3 isoform 4 (UniProt Q96JB5), the log2 fold change is -0.008.

Turning to CSNK2A2 (UniProt P19784), the log2 fold change is -0.042.

For CCZ1 (UniProt P86791), the log2 fold change is 0.052.

For the target CBR1 (UniProt P16152), the log2 fold change was 0.

Take CHAMP1 (UniProt Q96JM3): the log2 fold change is -0.001.

Regarding CHMP4C (UniProt Q96CF2), the log2 fold change is 0.163.

CBS (UniProt P35520): the log2 fold change was -0.225 (active).

For COX15 (UniProt Q7KZN9), the log2 fold change is 0.04.

Take CDAN1 (UniProt Q8IWY9): the log2 fold change is -0.032.

For CDC26 (UniProt Q8NHZ8), the log2 fold change is -0.031.

Turning to COPS3 (UniProt Q9UNS2), the log2 fold change was 0.12.

With CALCOCO2 isoform 4 (UniProt Q13137), the log2 fold change is -0.041.

CASP10 isoform 4 (UniProt Q92851): the log2 fold change is 0.012.

For the target C9orf72 (UniProt Q96LT7), the log2 fold change is -0.06.

On to CSNK2A1 (UniProt P68400), for which the log2 fold change is -0.025.

On to CCNB1 (UniProt P14635), for which the log2 fold change was -0.006.

In the case of CHCHD1 (UniProt Q96BP2), the log2 fold change is 0.037.

With CERT isoform 3 (UniProt Q9Y5P4), the log2 fold change is -0.025.

For the target CCDC9 (UniProt Q9Y3X0), the log2 fold change is 0.057.

In the case of CAMKK2 (UniProt Q96RR4), the log2 fold change was -0.063.

Regarding COMT (UniProt P21964), the log2 fold change is -0.097.

As to CCNK isoform 4 (UniProt O75909), the log2 fold change was -0.067.

As to CDC42BPA isoform 6 (UniProt Q5VT25), the log2 fold change is -0.005.

C9orf64 (UniProt Q5T6V5): the log2 fold change is 0.07.

Compound in another assay: CON(C)C(=O)N1N=C(c2cc(F)ccc2F)S[C@@]1(CCCN)c1ccccc1 [filanesib]
The assay is described as above. In outline: as §1
Take CHP1 (UniProt Q99653): the log2 fold change is -0.044.

Turning to CES2 isoform 4 (UniProt O00748), the log2 fold change is 0.055.

With CPT2 (UniProt P23786), the log2 fold change was -0.207.

Consider CNN2 (UniProt Q99439), for which the log2 fold change is -0.058.

Regarding CBX5 (UniProt P45973), the log2 fold change is -0.046.

With CNOT4 isoform 6 (UniProt O95628), the log2 fold change is 0.017.

On to CD55 isoform 7 (UniProt P08174), for which the log2 fold change was 0.086.

With CPT1A (UniProt P50416), the log2 fold change was 0.204.

As for CD81 (UniProt P60033), the log2 fold change was 0.049.

CRK (UniProt P46108): the log2 fold change was 0.008.

Consider CSK (UniProt P41240), for which the log2 fold change was -0.049.

Take CELF2 isoform 3 (UniProt O95319): the log2 fold change was 0.052.

As to CDK5RAP3 isoform 4 (UniProt Q96JB5), the log2 fold change is -0.085.

As to CSNK2A2 (UniProt P19784), the log2 fold change is -0.019.

Turning to CCZ1 (UniProt P86791), the log2 fold change was -0.062.

Turning to CBR1 (UniProt P16152), the log2 fold change was -0.024.

With CHAMP1 (UniProt Q96JM3), the log2 fold change was -0.008.

As for CHMP4C (UniProt Q96CF2), the log2 fold change is 0.014.

CBS (UniProt P35520): the log2 fold change was -0.05.

COX15 (UniProt Q7KZN9): the log2 fold change was -0.046.

On to CDAN1 (UniProt Q8IWY9), for which the log2 fold change is -0.017.

Take CDC26 (UniProt Q8NHZ8): the log2 fold change was 0.085.

Take COPS3 (UniProt Q9UNS2): the log2 fold change was -0.035.

Consider CALCOCO2 isoform 4 (UniProt Q13137), for which the log2 fold change was -0.166.

Regarding CASP10 isoform 4 (UniProt Q92851), the log2 fold change was 0.078.

Turning to C9orf72 (UniProt Q96LT7), the log2 fold change is -0.054.

For CSNK2A1 (UniProt P68400), the log2 fold change is 0.03.

With CCNB1 (UniProt P14635), the log2 fold change was -0.035.

CHCHD1 (UniProt Q96BP2): the log2 fold change is -0.017.

As to CERT isoform 3 (UniProt Q9Y5P4), the log2 fold change was 0.001.

For CCDC9 (UniProt Q9Y3X0), the log2 fold change was 0.021.

Consider CAMKK2 (UniProt Q96RR4), for which the log2 fold change is 0.085.

For the target COMT (UniProt P21964), the log2 fold change is -0.054.

Turning to CCNK isoform 4 (UniProt O75909), the log2 fold change is 0.177.

As for CDC42BPA isoform 6 (UniProt Q5VT25), the log2 fold change is 0.009.

For C9orf64 (UniProt Q5T6V5), the log2 fold change is -0.091.

(Values after the supplement of paper PMC10849652.)
